Source: PubChem BioAssay (NCI)
The panel holds about 79,000 compounds, 15% with a hit somewhere; the sample as a whole holds those more often. Unmarked numbers belong to inactive results. Active and inactive are the calls of the source. Cut-off read from the data, not from the text of the source: active = growth inhibition above about 70%; inactive = the rest.

Tests used:
[1] = NCI Yeast Anticancer Drug Screen. Data for the rad50 strain (AID 155);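 note: 0% = growth of vehicle-only cultures of the same strain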; details: S. cerevisiae rad50 strain growth inhibition, hits give high values
How it was run: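 Relative growth inhibition (compound vs vehicle) was measured in yeast with a defined repair-gene alteration.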

[2] = NCI Yeast Anticancer Drug Screen. Data for the mec2-1 strain (AID 157); details: S. cerevisiae mec2-1 strain, hits give high values
How it was run: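 Using mec2-1 yeast: add compound, measure growth, express inhibition versus vehicle-treated cultures.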

[3] = NCI Yeast Anticancer Drug Screen. Data for the sgs1 mgt1 strain (AID 161);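 note: 0% = growth of cultures given vehicle only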; details: S. cerevisiae sgs1 mgt1 strain, hits give high values
How it was run: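 This yeast growth screen uses a strain with defined DNA-repair lesions; compound-treated growth is compared with vehicle-treated growth.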

[4] = NCI Yeast Anticancer Drug Screen. Data for the cln2 rad14 strain (AID 165);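 note: 0% = growth equal to vehicle treated cultures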; details: S. cerevisiae cln2 rad14 strain, hits give high values
How it was run: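 Yeast strain cln2 rad14, bearing defects in cell cycle control and DNA repair, serves as the test system; values reflect growth inhibition compared with vehicle.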

[5] = NCI Yeast Anticancer Drug Screen. Data for the bub3 strain (AID 167); details: S. cerevisiae bub3 mutant strain, hits give high values
How it was run: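 Screening used yeast with an engineered genetic alteration affecting cell cycle control. Compound-exposed cultures were compared with vehicle cultures, and reduced growth was taken as inhibition.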

[6] = NCI Yeast Anticancer Drug Screen. Data for the mlh1 rad18 strain (AID 175); details: S. cerevisiae mlh1 rad18 strain growth inhibition, hits give high values
How it was run: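 Steps: expose repair-defective yeast to compound; measure growth; express inhibition against vehicle-treated controls.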

[7] = at 5.0 µM (retest, dose inferred, filed as 0.5)
[8] = at 50.0 µM (retest, dose inferred, filed as 5.0)

Structure (SMILES) | growth inhibition [1, 7] | growth inhibition [1, 8] | growth inhibition ([1]; at 50.0 µM) | growth inhibition [2, 7] | growth inhibition [2, 8] | growth inhibition ([2]; at 50.0 µM) | growth inhibition [3, 7] | growth inhibition [3, 8] | growth inhibition ([3]; at 50.0 µM) | growth inhibition [4, 7] | growth inhibition [4, 8] | growth inhibition ([4]; at 50.0 µM) | growth inhibition [5, 7] | growth inhibition [5, 8] | growth inhibition ([5]; at 50.0 µM) | growth inhibition [6, 7] | growth inhibition [6, 8] | growth inhibition ([6]; at 50.0 µM)
C[C@]12CC[C@@H]3c4cc(OCC(F)(F)F)c(O)cc4CC[C@H]3[C@@H]1CC[C@@H]2O | -3% | 97% (active) | 98.6% (active) | -5% | 99% (active) | 98.5% (active) | 10% | 99% (active) | 98.8% (active) | -13% | 97% (active) | 98.2% (active) | 5% | 99% (active) | 98.8% (active) | -6% | 98% (active) | 98.6% (active)
N#CSCCSCc1ccc(Cl)cc1 | 4% | 99% (active) | 99.2% (active) | 25% | 99% (active) | 99.5% (active) | 7% | 99% (active) | 99.4% (active) | -6% | 99% (active) | 98.9% (active) | -6% | 99% (active) | 99.5% (active) | 6% | 99% (active) | 99.3% (active)
CCCCCCCCC[n+]1cccc(C(=O)c2ccccc2)c1 | -1% | 53% | 51.6% | 4% | 56% | 24.8% | -165% | 77% (active) | 72.7% (active) | -4% | 42% | 3.95% | 0% | 70% (active) | 82.5% (active) | 36% | 78% (active) | 72.7% (active)
Cc1cc(=O)n(C)c2c(C)cccc12 | -163% | -139% | 12.9% | -47% | -47% | 15.9% | -60% | -57% | 12.4% | -56% | -50% | 46.3% | -73% | -72% | -2.85% | -145% | -107% | 10.2%
CC(=O)OC1COC(N2C(=O)C(=O)c3cc(Br)ccc32)C(OC(C)=O)C1OC(C)=O (configuration not stated) | -11% | 20% | 50.7% | 1% | 7% | -12.3% | -16% | 0% | 2.9% | -37% | -4% | 19.1% | -13% | 23% | 25.4% | -2% | 14% | 12.9%
COc1ccc(N=Nc2ccc3oc(=O)c(C(=O)Nc4ccc(Cl)cc4)cc3c2)cc1 | 29% | 98% (active) | 98.5% (active) | 16% | 98% (active) | 98.9% (active) | 0% | 98% (active) | 98.3% (active) | 16% | 98% (active) | 98.3% (active) | 14% | 97% (active) | 98.8% (active) | 33% | 99% (active) | 98.7% (active)
COc1cc(O)c2c(c1)C(O)C(O)CC1OC1C(=O)/C=C/CC(C)OC2=O (configuration not stated) | 80% (active) | 98% (active) | 91.5% (active) | 59% | 99% (active) | 93.3% (active) | 64% | 99% (active) | 93.1% (active) | 61% | 99% (active) | 92.2% (active) | 79% (active) | 99% (active) | 92% (active) | 81% (active) | 98% (active) | 92% (active)
COc1ccc(C(c2ccc(N(C)C)cc2)c2ccc(N(C)C)cc2)cc1 | 97% (active) | 85% (active) | 93.5% (active) | 98% (active) | 88% (active) | 93% (active) | 99% (active) | 89% (active) | 94% (active) | 98% (active) | 85% (active) | 41.6% | 99% (active) | 90% (active) | 94.5% (active) | 99% (active) | 87% (active) | 73.2% (active)
Cn1c(=O)c2c(ncn2-c2ccncc2)n(C)c1=O | -5% | 0% | 11.4% | -4% | -5% | -3.9% | -3% | -7% | 15.9% | -3% | 31% | 73.8% (active) | -9% | -8% | -5.35% | -5% | -2% | 4.8%
Nc1ccc2c(c1)[nH]c(=O)c1ccc(Cl)cc12 | -63% | 94% (active) | 98.2% (active) | -32% | 82% (active) | 90.5% (active) | -32% | 83% (active) | 93.1% (active) | -30% | 85% (active) | 92.5% (active) | -52% | 91% (active) | 78.9% (active) | -56% | 93% (active) | 97% (active)
COc1ccc(/C=C2\NC(=O)NC2=O)cc1 | 0% | 7% | -1.65% | -4% | 5% | -6.8% | -1% | 3% | -0.65% | -4% | -3% | 24.1% | 27% | 22% | 6.25% | -1% | 5% | 18.6%
C1CCC(CC[N+]23CC[N+](CCC4CCCC4)(CC2)C3)C1 | 1% | 33% | 62.3% | -8% | 34% | -14.4% | 12% | 72% (active) | 45.3% | 2% | 15% | -8.6% | 2% | 25% | 11.6% | 24% | 59% | 40%
CCCCCCCCC1OC1CCCCCCCC(=O)OCC1CO1 (configuration not stated) | 1% | -11% | 3.45% | 1% | -10% | -18.7% | 1% | -10% | 8.9% | 5% | 5% | 29.1% | -3% | -16% | -25.1% | 25% | -14% | -40.8%
ClCc1ccc2ccc3ccc(CCl)nc3c2n1 | 31% | 81% (active) | 47.1% | 67% | 93% (active) | 43% | 65% | 93% (active) | 70.2% (active) | 29% | 81% (active) | 27.8% | -7% | 95% (active) | 59% | 72% (active) | 94% (active) | 62%
CC(=O)CC(=O)OCc1ccccc1 | 12% | 97% (active) | 94.5% (active) | 4% | 98% (active) | 97.2% (active) | 1% | 96% (active) | 98% (active) | 4% | 89% (active) | 87.2% (active) | 8% | 98% (active) | 96% (active) | 14% | 98% (active) | 97.7% (active)
COc1ccc(/C(O)=C/c2nc3ccc([N+](=O)[O-])cc3[nH]c2=O)cc1 | 12% | 70% (active) | 78.9% (active) | 1% | 57% | 49.5% | -2% | 67% | 92.6% (active) | 3% | 77% (active) | 80.7% (active) | 2% | 46% | 26.9% | 2% | 68% | 90.8% (active)
COc1nc(NC2OC(CO)C(O)C(O)C2O)c(Cl)c(=O)[nH]1 (configuration not stated) | 1% | 1% | 47.5% | 4% | 12% | -0.6% | 12% | 4% | 24.1% | 7% | 11% | 20.6% | 4% | 14% | 15.3% | 4% | 5% | 1.65%
CCN1CCC(O)(/C=C/c2ccccc2C)C(C(=O)/C=C/c2ccccc2C)C1 (configuration not stated) | 8% | 84% (active) | 94.4% (active) | -2% | 74% (active) | 98.2% (active) | 3% | 83% (active) | 99.4% (active) | -2% | 54% | 92.2% (active) | 8% | 83% (active) | 98.5% (active) | 4% | 93% (active) | 99.5% (active)
CCOC(=O)/C(=C/O)c1c[nH]c2ccccc12 | 0% | 94% (active) | 97.8% (active) | -4% | 95% (active) | 98.3% (active) | -4% | 95% (active) | 96.8% (active) | 1% | 96% (active) | 96% (active) | 0% | 96% (active) | 97.3% (active) | 3% | 96% (active) | 97.7% (active)
